Assay results from the supplement of paper PMC13380429.
Counter-ions that a name gives are not always drawn.

Tested on: Vero E6 infected with SARS-CoV-2
Assay: inhibition of SARS-CoV-2 cytopathic effect; higher = more antiviral protection, active = above 15
Conditions: 48 h

Measured: inhibition of SARS-CoV-2 cytopathic effect

CC1(C)Oc2ccc(C#N)cc2[C@@H](N2CCCC2=O)[C@@H]1O [levcromakalim]
inactive: 1 nM 0.65% | 8.33 nM 1.1% | 100 nM 0.31% | 833.33 nM 1.22% | 10000 nM 2.06%

C[C@]12CC[C@H](O)C[C@H]1CC[C@@H]1[C@@H]2C[C@@H](O)[C@]2(C)[C@@H](C3=CC(=O)OC3)CC[C@]12O [digoxigenin]
inactive: 1 nM -0.69% | 8.33 nM -0.54% | 100 nM -6.58% | 833.33 nM -10.3% | 10000 nM -14.1%

CCCCNC(=O)[C@@H]1Cc2ccccc2N1C(=O)[C@@H](N)CC [butabindide]
inactive: 1 nM 1.64% | 8.33 nM 1.33% | 100 nM -3.07% | 833.33 nM 1.68% | 10000 nM 2.75%

CN[C@@H]1[C@H](O[C@H]2[C@H](O[C@H]3[C@H](O)[C@@H](O)[C@H](N=C(N)N)[C@@H](O)[C@@H]3N=C(N)N)O[C@@H](C)[C@]2(O)C=O)O[C@@H](CO)[C@H](O)[C@H]1O [STREPTOMYCIN SULFATE [5mM; 10% aq DMSO + 5mM ethanolamine]]
inactive: 1 nM -0.46% | 8.33 nM -1.64% | 100 nM -0.12% | 833.33 nM 1.53% | 10000 nM 0.2%

O=C(NC1CCNCC1)[C@@H]1CC[C@@H]2CN1C(=O)N2OS(=O)(=O)O [relebactam]
inactive: 1 nM 0.07% | 8.33 nM 1.87% | 100 nM 1.26% | 833.33 nM -0.84% | 10000 nM -1.06%

CC1Oc2cc(cnc2N)-c2c(nn(C)c2C#N)CN(C)C(=O)c2ccc(F)cc21 (stereo not given)
inactive: 1 nM -0.41% | 8.33 nM 1.22% | 100 nM 0.495% | 833.33 nM -2.23% | 10000 nM 0.255%

C[C@]12CCC(=O)C[C@@H]1CC[C@@H]1[C@@H]2CC[C@]2(C)[C@@H](O)CC[C@@H]12 [Dihydrotestosterone]
inactive: 1 nM -0.75% | 8.33 nM -1.02% | 100 nM -1.92% | 833.33 nM -2.8% | 10000 nM -3.3%

COc1cc(Br)c(S(=O)(=O)Nc2ccc(C(F)(F)F)c(O[C@@H]3CCN(C)C3)c2)cc1OC
inactive: 1 nM 1.05% | 8.33 nM 2.6% | 100 nM -1.36% | 833.33 nM -0.46% | 10000 nM -2.24%

C=CC[N@@+]12CC[C@@]34c5ccccc5N5/C=C6/[C@H]7C[C@H]8[C@@]9(CC[N@@+]8(CC=C)C/C7=C/CO)c7ccccc7N(/C=C(/[C@@H](C[C@@H]31)/C(=C\CO)C2)[C@H]54)[C@@H]69 [alcuronium]
inactive: 1 nM 1.2% | 8.33 nM -0.77% | 100 nM -0.24% | 833.33 nM -0.81% | 10000 nM 4.13%

CCC(CC)C(c1ccc(Nc2nc3ccccc3s2)cc1)n1cncn1 (stereo not given) [talarozole]
inactive: 1 nM 3.05% | 8.33 nM 0.68% | 100 nM 0.42% | 833.33 nM 1.31% | 10000 nM 4.15%

Nc1nc(Nc2ccc(S(N)(=O)=O)cc2)nn1C(=O)c1c(F)cccc1F
inactive: 1 nM 2.48% | 8.33 nM 1.33% | 100 nM 0.15% | 833.33 nM -0.22% | 10000 nM 10.8%

CC(C)[C@]12O[C@H]1[C@@H]1O[C@]13[C@]1(O[C@H]1C[C@H]1C4=C(CC[C@@]13C)C(=O)OC4)[C@@H]2O [triptolide]
inactive: 1 nM -1.16% | 8.33 nM -2.32% | 100 nM -12.1% | 833.33 nM -9.06% | 10000 nM -8.11%

Cc1ccc(C(=O)Nc2ccc(S(=O)(=O)O)c3cc(S(=O)(=O)O)cc(S(=O)(=O)O)c23)cc1NC(=O)c1cccc(NC(=O)Nc2cccc(C(=O)Nc3cc(C(=O)Nc4ccc(S(=O)(=O)O)c5cc(S(=O)(=O)O)cc(S(=O)(=O)O)c45)ccc3C)c2)c1 [suramin]
inactive: 1 nM 0.16% | 8.33 nM 0.17% | 100 nM 0.66% | 833.33 nM -0.75% | 10000 nM 1.44%

C/C=C1\[C@H]2C=C(C)C[C@]1(N)c1ccc(=O)[nH]c1C2 [(-)-Huperzine A]
inactive: 1 nM 0.37% | 8.33 nM 2.1% | 100 nM 0.96% | 833.33 nM -0.65% | 10000 nM -0.5%

CC(=O)[C@H]1CC[C@H]2[C@@H]3CC=C4C[C@@H](O)CC[C@]4(C)[C@H]3CC[C@]12C [pregnenolone]
inactive: 1 nM -0.59% | 8.33 nM 3.91% | 100 nM -5.44% | 833.33 nM -1.71% | 10000 nM -3.04%

COc1ccc(F)c(F)c1C(=O)c1cnc(NC2CCN(S(C)(=O)=O)CC2)nc1N
inactive: 1 nM -1.93% | 8.33 nM -3.14% | 100 nM -5.01% | 833.33 nM 6.41% | 10000 nM -11.5%

Cc1onc(-c2ccccc2)c1-c1ccc(S(N)(=O)=O)cc1 [valdecoxib]
inactive: 1 nM 0.48% | 8.33 nM -0.66% | 100 nM -0.48% | 833.33 nM 3.3% | 10000 nM 0.55%

COC(=O)C1=C(C)NC(C)=C(C(=O)NCCCN2CCC(c3ccccc3)(c3ccccc3)CC2)C1c1ccc([N+](=O)[O-])cc1 (stereo not given)
inactive: 1 nM 1.77% | 8.33 nM 1.95% | 100 nM 0.45% | 833.33 nM 0.78%
active: 10000 nM 48.8%

COC(=O)c1cc(OC)c2c(c1-c1c(C(=O)OC)cc(OC)c3c1OCO3)OCO2 [bifendate]
inactive: 1 nM 1.14% | 8.33 nM 2.56% | 100 nM 3.5% | 833.33 nM 1.43% | 10000 nM 1.73%

CCn1cc(-c2cccc(C(F)(F)F)c2)c2sc(C(=N)NC3CCS(=O)(=O)CC3)cc2c1=O
inactive: 1 nM 1.59% | 8.33 nM 3.81% | 100 nM 1.38% | 833.33 nM 0.93% | 10000 nM -7.19%

CC(C)CCNc1ncccc1C(=O)N1CCN(Cc2ccccc2)CC1
inactive: 1 nM 0.16% | 8.33 nM 0.21% | 100 nM 1.38% | 833.33 nM 0.33% | 10000 nM -0.35%

S=C(NC1CCCCC1)N1CCC(c2cnc[nH]2)CC1 [thioperamide]
inactive: 1 nM 1.24% | 8.33 nM 1.61% | 100 nM -0.03% | 833.33 nM 0.28% | 10000 nM -2.39%

CSCC[C@H](NC(=O)[C@H](CC(C)C)NC(=O)CNC(=O)[C@H](Cc1ccccc1)NC(=O)[C@H](Cc1ccccc1)NC(=O)[C@H](CCC(N)=O)NC(=O)[C@H](CCC(N)=O)NC(=O)[C@@H]1CCCN1C(=O)[C@H](CCCCN)NC(=O)[C@@H]1CCCN1C(=O)[C@@H](N)CCCN=C(N)N)C(N)=O [substance-P]
inactive: 1 nM -5.5% | 8.33 nM -11.3% | 100 nM -9.37% | 833.33 nM -10.4% | 10000 nM -5.64%

N[C@@H]1CCN(c2cccnc2)C1
inactive: 1 nM 0.23% | 8.33 nM 0.19% | 100 nM 1.46% | 833.33 nM 2.41% | 10000 nM 3.85%

Cc1ccc([N+](=O)[O-])cc1O [2-methyl-5-nitrophenol]
inactive: 1 nM -2.8% | 8.33 nM -2.93% | 100 nM -4.49% | 833.33 nM -3.09% | 10000 nM -2.25%

O=C(NCC1CCOCC1)c1cnc(Nc2ccc(Cl)cc2Cl)nc1C(F)(F)F
inactive: 1 nM -0.74% | 8.33 nM 0.36% | 100 nM 0.86% | 833.33 nM 1.5% | 10000 nM 3.56%

COC(=O)Nc1nc2cc([S+]([O-])c3ccccc3)ccc2[nH]1 (stereo not given) [oxfendazole]
inactive: 1 nM 3.62% | 8.33 nM 1.23% | 100 nM 6.94% | 833.33 nM 0.7% | 10000 nM -1.5%

CO[C@@H](C(=O)N1Cc2[nH]nc(NC(=O)c3ccc(N4CCN(C)CC4)cc3)c2C1)c1ccccc1 [danusertib]
inactive: 1 nM 2.82% | 8.33 nM 2.41% | 100 nM -1.12% | 833.33 nM -0.08% | 10000 nM -3.74%

CCC(=O)Nc1cccc(Oc2nc(Nc3ccc(N4CCN(C)CC4)cc3OC)ncc2Cl)c1
inactive: 1 nM -2.36% | 8.33 nM -1.81% | 100 nM -3.83% | 833.33 nM -2.5% | 10000 nM 1.78%

N#Cc1cccc(C(=O)Nc2cc(-c3ccccc3)nn2-c2ccccc2)c1
inactive: 1 nM 1.77% | 8.33 nM 4.71% | 100 nM 3.47% | 833.33 nM 3.43% | 10000 nM 1.98%

O=C(Nc1ccc(O)cc1)c1ccccc1O [N-salicoylaminophenol]
inactive: 1 nM 1.23% | 8.33 nM 2.05% | 100 nM 1.76% | 833.33 nM 2.47% | 10000 nM 4.87%

C[C@@H]1CN(Cc2ncccn2)C[C@H]1c1nc2c(cnn2C2CCOCC2)c(=O)[nH]1
inactive: 1 nM -1.78% | 8.33 nM 1.47% | 100 nM -0.33% | 833.33 nM 1.24% | 10000 nM -2.82%

Cc1cccc(-c2n[nH]cc2-c2ccc3ncccc3n2)n1 [repsox]
inactive: 1 nM -0.69% | 8.33 nM 2.3% | 100 nM -2.26% | 833.33 nM -4.59% | 10000 nM -4.62%

COc1cc(N2CCC(O)CC2)ccc1Nc1cc(Nc2ccccc2S(=O)(=O)C(C)C)c2cc[nH]c2n1
inactive: 1 nM 5.38% | 8.33 nM 3.7% | 100 nM -1.89% | 833.33 nM 0.98% | 10000 nM -7.51%

CC(=O)NC1N=C(c2ccccc2)c2ccccc2NC1=O (stereo not given)
inactive: 1 nM 0.39% | 8.33 nM 1.87% | 100 nM -0.74% | 833.33 nM 0.99% | 10000 nM -0.69%

CCc1cc2c(c(CC)n1)CCC(=O)N2Cc1ccc(-c2ccccc2-c2nnn[nH]2)cc1
inactive: 1 nM -4.46% | 8.33 nM -5.09% | 100 nM -2.79% | 833.33 nM -3.64% | 10000 nM -0.49%

N#Cc1cccc(-c2nc(-c3cccnc3)no2)c1
inactive: 1 nM -1.62% | 8.33 nM 0.72% | 100 nM -0.15% | 833.33 nM -1.08% | 10000 nM 2.85%

C=C[C@H]1CN2CC[C@H]1CC2C(OC(=O)OCC)c1ccnc2ccc(OC)cc12 (stereo in doubt) [quinine-ethyl-carbonate]
inactive: 1 nM 0.47% | 8.33 nM 2.1% | 100 nM 0.07% | 833.33 nM 6.66% | 10000 nM 5.77%
